Measurements: the supplement of paper PMC11732987, “Enantioselective OTUD7B fragment discovery through chemoproteomics screening and high-throughput optimisation” (Communications Chemistry, 2025)

What was measured:
Assay in all cases: log2 ratio of Biotin-Ahx-Ub-VS probe labelling (fragment/DMSO); higher = less target engagement (more negative = stronger competition), active = hit call of the paper (q ≤ 0.05, log2 ratio ≤ -1)
Conditions in all cases: compound concentration: 200 uM; treatment time: 3 h
[1] = target: USP9X (UniProt Q93008)
Outline: (§1)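 Fragment (200 µM) or vehicle was incubated for 3 h with triplicate HEK293T lysate samples of 495 µg, which were then treated with Biotin-Ahx-Ub-VS at 0.5 µM final for 1 h. Labelled DUBs were enriched on NeutrAvidin, digested with LysC and trypsin, and analysed by diaPASEF LC-MS/MS. Values are average log2 fragment/vehicle ratios from an unpaired t-test on global-median-normalised Spectronaut label-free quantities, using proteins with ≥2 unique peptides.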

[2] = target: UniProt O00487
Outline: as §1

[3] = target: UniProt O00507
Outline: as §1

[4] = target: UniProt P51784
Outline: as §1

[5] = target: T1, UniProt Q5T2D3
T1 sequence (whole entry): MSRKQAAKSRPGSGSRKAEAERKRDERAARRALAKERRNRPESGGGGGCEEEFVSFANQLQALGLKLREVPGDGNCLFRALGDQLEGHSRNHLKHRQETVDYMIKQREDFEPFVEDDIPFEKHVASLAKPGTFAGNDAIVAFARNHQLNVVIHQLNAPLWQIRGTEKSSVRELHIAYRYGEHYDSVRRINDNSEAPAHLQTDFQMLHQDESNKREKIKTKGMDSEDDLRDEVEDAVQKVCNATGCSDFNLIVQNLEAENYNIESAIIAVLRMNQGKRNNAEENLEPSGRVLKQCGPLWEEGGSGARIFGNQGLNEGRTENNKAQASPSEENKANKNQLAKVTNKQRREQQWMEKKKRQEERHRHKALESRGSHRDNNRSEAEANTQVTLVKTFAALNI
Outline: as §1

[6] = target: T2, UniProt Q8TE49
T2 sequence (whole entry): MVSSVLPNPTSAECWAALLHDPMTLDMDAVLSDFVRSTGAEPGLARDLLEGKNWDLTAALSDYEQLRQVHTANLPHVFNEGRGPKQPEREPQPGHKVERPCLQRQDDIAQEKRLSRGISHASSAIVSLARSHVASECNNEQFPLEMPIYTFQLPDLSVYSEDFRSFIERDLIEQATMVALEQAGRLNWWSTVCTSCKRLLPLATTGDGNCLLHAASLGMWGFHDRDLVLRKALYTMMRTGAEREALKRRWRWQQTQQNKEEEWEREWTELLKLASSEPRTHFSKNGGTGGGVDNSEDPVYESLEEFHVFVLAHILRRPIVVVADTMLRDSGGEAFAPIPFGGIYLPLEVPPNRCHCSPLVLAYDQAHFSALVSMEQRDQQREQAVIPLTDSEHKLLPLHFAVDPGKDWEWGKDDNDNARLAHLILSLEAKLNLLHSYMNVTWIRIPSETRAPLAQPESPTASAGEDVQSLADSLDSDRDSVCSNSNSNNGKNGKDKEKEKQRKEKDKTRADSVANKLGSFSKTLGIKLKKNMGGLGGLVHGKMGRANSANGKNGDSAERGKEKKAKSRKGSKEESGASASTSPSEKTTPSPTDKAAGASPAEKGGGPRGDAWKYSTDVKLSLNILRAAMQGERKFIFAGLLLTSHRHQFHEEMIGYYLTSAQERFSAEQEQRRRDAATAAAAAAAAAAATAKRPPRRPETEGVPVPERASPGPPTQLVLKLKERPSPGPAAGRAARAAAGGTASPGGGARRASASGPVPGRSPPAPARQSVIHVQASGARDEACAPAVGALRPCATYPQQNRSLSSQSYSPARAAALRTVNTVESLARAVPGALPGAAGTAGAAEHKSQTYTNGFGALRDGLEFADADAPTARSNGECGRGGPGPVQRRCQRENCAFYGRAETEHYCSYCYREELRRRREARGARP
Outline: as §1

[7] = target: T3, UniProt Q9P2H5
T3 sequence (whole entry): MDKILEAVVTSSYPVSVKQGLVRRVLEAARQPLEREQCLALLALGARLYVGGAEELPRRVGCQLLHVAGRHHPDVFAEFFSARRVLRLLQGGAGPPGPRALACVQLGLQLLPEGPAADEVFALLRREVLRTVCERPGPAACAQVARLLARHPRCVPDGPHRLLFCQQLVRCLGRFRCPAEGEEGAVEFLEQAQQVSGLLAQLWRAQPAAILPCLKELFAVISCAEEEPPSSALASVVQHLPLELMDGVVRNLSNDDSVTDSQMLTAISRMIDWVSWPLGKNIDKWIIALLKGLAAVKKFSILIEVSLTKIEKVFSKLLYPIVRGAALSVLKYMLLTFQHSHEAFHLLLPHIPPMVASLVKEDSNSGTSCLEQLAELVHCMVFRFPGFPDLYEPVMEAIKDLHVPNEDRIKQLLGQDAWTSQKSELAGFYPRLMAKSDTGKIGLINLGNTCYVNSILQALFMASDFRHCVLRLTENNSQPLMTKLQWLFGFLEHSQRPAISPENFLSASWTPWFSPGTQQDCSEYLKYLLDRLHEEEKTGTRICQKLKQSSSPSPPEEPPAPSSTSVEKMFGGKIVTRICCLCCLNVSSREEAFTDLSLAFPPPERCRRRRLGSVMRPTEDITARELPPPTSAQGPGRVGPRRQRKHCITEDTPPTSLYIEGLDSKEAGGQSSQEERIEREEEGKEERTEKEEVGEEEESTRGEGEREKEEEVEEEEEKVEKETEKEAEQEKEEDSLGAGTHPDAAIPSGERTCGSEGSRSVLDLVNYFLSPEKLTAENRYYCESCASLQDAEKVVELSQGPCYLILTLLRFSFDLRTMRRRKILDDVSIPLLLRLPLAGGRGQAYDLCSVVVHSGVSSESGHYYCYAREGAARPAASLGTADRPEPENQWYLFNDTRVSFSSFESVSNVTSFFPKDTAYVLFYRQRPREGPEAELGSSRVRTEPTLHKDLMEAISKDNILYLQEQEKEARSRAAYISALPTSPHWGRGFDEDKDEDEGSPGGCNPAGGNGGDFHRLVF
Outline: as §1

[8] = target: T4, UniProt Q9UGI0
T4 sequence (whole entry): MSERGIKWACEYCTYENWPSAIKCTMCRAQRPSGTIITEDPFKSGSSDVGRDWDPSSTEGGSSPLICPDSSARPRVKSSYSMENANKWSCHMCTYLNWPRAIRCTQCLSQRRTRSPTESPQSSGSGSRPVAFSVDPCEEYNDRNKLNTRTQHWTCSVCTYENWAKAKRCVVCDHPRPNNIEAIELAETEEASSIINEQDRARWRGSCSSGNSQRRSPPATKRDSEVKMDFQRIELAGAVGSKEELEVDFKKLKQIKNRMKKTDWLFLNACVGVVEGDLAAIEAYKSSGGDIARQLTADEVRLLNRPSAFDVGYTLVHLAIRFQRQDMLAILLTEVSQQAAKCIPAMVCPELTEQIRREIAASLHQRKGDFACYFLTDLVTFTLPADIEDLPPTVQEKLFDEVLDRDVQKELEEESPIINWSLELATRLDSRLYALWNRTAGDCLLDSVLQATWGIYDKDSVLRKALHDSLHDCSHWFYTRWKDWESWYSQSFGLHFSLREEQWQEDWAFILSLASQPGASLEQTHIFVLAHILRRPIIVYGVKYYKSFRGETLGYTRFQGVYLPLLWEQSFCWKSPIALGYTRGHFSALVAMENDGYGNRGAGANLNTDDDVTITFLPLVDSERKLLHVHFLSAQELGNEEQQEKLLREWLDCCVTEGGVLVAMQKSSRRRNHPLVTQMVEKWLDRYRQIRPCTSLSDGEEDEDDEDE
Outline: as §1

[9] = target: T5, YOD1 (UniProt Q5VVQ6)
T5 sequence (whole entry): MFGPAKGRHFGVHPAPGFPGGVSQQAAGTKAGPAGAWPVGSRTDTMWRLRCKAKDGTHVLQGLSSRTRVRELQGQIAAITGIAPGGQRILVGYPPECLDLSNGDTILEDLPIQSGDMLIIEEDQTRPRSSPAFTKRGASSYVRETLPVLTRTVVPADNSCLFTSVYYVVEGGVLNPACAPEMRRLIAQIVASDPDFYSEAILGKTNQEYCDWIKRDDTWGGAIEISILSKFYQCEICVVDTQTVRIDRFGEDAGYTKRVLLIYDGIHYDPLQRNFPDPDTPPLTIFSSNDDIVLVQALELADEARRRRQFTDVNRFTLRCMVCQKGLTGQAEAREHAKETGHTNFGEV
Outline: as §1

Measured: log2 ratio of Biotin-Ahx-Ub-VS probe labelling

Chain of USP9X (Q93008 whole entry, the tested form may be a part): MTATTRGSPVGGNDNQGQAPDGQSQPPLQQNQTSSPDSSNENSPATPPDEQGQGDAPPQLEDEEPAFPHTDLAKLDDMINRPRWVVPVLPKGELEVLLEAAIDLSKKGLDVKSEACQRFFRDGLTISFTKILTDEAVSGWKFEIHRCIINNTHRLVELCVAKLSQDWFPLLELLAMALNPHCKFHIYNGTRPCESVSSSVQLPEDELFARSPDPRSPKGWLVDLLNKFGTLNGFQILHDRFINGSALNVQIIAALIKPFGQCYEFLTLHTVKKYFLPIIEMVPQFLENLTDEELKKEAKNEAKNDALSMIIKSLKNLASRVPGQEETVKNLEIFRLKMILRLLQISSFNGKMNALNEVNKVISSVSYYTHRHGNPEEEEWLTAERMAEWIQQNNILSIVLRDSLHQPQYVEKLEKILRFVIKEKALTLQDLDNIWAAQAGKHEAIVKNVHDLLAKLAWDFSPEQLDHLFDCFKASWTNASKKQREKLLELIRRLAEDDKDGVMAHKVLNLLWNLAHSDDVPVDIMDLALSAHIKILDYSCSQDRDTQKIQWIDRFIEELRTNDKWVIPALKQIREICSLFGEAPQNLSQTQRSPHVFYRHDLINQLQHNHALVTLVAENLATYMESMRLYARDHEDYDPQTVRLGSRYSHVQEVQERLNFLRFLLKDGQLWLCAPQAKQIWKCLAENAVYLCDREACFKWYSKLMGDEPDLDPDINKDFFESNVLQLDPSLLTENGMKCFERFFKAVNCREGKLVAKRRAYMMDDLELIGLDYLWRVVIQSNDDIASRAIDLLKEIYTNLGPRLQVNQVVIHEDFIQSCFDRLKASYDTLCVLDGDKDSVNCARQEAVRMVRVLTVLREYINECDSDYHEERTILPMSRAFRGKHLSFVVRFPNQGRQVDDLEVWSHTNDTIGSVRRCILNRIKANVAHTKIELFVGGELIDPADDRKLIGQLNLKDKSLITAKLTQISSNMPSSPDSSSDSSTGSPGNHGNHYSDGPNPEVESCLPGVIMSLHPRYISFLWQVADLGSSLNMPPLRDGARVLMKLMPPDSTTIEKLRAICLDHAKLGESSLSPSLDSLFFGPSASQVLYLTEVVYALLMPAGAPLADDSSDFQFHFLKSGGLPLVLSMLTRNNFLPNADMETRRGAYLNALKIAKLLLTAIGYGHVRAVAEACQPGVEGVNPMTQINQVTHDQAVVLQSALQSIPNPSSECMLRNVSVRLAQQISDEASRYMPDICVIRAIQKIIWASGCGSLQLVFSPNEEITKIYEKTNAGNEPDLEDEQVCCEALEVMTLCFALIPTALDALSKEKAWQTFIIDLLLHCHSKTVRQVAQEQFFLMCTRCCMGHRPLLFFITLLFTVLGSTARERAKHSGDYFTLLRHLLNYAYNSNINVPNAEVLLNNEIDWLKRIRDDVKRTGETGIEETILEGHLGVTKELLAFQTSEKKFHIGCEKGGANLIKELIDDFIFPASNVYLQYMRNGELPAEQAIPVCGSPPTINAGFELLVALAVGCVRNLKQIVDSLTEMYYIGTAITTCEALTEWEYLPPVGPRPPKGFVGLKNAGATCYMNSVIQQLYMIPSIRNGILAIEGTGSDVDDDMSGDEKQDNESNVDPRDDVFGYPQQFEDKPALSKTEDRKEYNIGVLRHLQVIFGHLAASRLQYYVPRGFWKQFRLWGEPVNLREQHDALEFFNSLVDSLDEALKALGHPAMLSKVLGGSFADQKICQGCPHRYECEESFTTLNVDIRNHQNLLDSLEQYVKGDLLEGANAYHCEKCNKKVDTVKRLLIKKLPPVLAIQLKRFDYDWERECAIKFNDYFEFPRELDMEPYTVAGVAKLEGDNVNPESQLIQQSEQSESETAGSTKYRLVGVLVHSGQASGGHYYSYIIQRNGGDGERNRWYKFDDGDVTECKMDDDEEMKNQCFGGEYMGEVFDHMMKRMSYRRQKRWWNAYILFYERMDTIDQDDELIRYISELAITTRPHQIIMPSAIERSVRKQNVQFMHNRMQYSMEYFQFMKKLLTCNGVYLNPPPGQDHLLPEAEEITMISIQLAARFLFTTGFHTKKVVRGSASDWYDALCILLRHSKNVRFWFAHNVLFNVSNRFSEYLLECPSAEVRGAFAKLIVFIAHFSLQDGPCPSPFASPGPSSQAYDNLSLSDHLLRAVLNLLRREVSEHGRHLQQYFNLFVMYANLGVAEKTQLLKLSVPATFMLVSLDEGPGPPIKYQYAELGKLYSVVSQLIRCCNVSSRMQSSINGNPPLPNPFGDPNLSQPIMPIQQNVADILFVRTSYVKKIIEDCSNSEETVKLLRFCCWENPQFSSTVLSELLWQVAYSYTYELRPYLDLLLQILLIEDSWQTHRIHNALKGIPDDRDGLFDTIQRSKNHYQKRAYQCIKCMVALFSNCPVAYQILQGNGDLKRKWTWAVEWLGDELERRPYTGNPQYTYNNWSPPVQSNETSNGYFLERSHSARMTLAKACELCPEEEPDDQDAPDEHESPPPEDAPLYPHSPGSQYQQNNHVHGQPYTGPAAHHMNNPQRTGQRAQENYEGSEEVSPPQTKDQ
Chain of UniProt O00507 (O00507 whole entry): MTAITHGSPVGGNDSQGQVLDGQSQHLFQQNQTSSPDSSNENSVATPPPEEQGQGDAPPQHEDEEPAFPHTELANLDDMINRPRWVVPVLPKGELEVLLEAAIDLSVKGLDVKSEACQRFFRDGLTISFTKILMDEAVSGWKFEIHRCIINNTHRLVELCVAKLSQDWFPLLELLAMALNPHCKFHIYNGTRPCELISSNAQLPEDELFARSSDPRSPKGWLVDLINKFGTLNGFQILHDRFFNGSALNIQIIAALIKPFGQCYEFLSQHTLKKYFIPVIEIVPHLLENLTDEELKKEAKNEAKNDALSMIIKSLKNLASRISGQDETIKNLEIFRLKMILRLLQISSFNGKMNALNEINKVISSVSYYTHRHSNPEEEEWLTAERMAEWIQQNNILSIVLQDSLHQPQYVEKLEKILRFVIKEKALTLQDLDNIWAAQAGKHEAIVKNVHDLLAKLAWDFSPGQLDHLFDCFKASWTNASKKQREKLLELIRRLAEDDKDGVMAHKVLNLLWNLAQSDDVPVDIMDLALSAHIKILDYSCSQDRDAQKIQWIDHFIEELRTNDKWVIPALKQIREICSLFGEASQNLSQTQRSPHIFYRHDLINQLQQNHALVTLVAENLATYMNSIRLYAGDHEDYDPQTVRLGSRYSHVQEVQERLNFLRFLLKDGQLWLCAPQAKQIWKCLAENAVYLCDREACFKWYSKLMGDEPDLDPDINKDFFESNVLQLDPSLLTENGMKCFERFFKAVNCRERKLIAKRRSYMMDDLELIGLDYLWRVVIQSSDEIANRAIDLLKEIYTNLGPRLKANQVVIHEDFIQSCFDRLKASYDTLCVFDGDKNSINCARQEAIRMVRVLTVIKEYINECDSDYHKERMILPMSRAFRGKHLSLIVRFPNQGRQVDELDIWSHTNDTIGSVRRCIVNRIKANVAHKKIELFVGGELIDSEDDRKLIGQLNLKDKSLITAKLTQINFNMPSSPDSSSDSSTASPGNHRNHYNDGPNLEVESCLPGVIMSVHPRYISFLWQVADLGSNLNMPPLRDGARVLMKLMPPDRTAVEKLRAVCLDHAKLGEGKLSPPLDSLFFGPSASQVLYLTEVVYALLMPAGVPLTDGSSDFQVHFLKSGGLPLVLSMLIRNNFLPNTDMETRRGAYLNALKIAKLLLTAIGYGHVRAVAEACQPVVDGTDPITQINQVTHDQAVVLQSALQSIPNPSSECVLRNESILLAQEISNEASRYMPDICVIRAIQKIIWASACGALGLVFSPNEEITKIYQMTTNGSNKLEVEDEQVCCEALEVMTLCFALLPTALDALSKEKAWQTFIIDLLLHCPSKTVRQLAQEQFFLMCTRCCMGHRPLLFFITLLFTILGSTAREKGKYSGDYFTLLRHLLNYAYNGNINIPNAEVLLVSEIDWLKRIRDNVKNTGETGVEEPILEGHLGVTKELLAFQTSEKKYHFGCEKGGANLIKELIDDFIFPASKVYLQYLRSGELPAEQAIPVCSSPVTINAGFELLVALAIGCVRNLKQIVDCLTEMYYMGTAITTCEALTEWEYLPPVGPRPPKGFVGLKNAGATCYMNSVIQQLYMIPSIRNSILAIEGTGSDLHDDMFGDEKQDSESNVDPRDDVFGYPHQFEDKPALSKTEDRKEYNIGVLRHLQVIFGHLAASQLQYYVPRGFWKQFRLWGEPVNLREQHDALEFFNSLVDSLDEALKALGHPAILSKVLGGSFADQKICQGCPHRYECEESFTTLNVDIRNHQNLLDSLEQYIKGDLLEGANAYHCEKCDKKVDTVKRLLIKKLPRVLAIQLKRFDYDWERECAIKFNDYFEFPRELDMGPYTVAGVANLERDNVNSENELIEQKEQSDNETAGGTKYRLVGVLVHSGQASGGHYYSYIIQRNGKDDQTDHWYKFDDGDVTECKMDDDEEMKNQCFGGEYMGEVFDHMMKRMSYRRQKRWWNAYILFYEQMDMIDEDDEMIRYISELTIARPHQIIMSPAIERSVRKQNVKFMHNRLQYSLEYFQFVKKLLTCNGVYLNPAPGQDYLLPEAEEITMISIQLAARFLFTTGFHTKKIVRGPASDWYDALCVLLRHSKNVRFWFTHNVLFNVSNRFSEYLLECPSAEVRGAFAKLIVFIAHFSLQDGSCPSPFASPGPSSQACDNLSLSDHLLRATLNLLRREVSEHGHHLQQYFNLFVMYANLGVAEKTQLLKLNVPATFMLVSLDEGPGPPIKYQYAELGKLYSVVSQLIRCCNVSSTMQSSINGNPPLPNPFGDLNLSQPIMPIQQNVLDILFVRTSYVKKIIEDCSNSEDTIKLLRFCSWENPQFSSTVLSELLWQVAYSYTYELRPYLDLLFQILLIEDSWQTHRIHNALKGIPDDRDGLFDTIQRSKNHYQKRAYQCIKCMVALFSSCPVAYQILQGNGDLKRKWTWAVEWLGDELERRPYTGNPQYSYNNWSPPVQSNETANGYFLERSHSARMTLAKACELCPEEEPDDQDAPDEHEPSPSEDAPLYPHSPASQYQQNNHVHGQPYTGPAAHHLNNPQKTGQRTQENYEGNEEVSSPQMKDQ

CC(NC(=O)CCl)c1cc2n(n1)CCCC2.Cl (centres undefined)
inactive: [1] -0.0806 | [2] -0.00796 | [3] 0.229 | [4] 0.0045 | [5] 0.0101 | [6] -0.631 | [7] -0.0486 | [8] 0.22 | [9] -0.00538
